{
  "source": "paper PMC12136788",
  "binders": {"B1": {"name": "28740388_28740508_4059_3pUTR_ENSMUSG00000048271_ENSMUST00000114884|mouse|control|control (ssRNA)", "RNA": "GGGAGUUCUACAGUCCGACGAUCUUUGAGCUGGUAACAUUCUUUCCUGAAUCUAAAACUCUGUGACCAAUCACAUAGCAGGAUCACGAAGAACAAGGUCUACAUGCAUUAUAAGCACUCGGAAACAAAAGAACACGAGAACAGCAACAGAGGAUUGAGCAUCA"}, "B2": {"name": "chr7:149068622:149068623:-_ENSMUSG00000025139_ENSMUST00000001950|mus_hu|mus_mus_mus_hu_False|58_98 (ssRNA)", "RNA": "GGGAGUUCUACAGUCCGACGAUCGUGAGGCCUCUGAGUGAGGUUCCUGGUCUGUCCUGGGUUAGAGUUGUUAAUAUCACUAAGUGGACCAUCUAGAACGUUCCAGUCCCGCCUGACACCUUCAUUCCCAAUGGAGAAGAAAUCCAACAGAGGAUUGAGCAUCA"}, "B3": {"name": "chr14:21343309:21343310:-_ENSMUSG00000021816_ENSMUST00000161445|mus_hu|motif|central (ssRNA)", "RNA": "GGGAGUUCUACAGUCCGACGAUCAGGAUCGGACCAUAACAAGUCACACAUUGGUCCAAAUGCAGGUGGCUCUUUGAAUCGGUCGGAUCUCCUAAUAUCAUCCAGUGUGUGUAUUUCUGGUGAAAGUCCACCAUGAACACAAAGCAACAGAGGAUUGAGCAUCA"}, "B4": {"name": "chr1:78194255:78194256:-_ENSG00000077254_ENST00000357428|hu_mus|motif|central (ssRNA)", "RNA": "GGGAGUUCUACAGUCCGACGAUCAUUGCUGUCCUCAGGAAAGCCUUUGGAGCCACUCUCAUUUUCUGCUUUCUCGCUGCUGCGGCAAGACUCGCACGACUGAAAAUCCACAUCUGACUGGCUCUUCUCUUCCUCCACCGUCUCCAACAGAGGAUUGAGCAUCA"}, "B5": {"name": "chr7:128503047:128503048:+_ENSG00000128524_ENST00000249289|hu_mus|FALSE|FALSE (ssRNA)", "RNA": "GGGAGUUCUACAGUCCGACGAUCGGUGGUAUCCUUCUCCACUACCAGGAAAUUAGGGUGGCGGUUCUUGUUUAGCUCCCCUAUGCCGCCCAACAGGAAACCAGUCACCGUGUCCUCGUCUCCAAUCACCGCGAUUAGCUUACCCAACAGAGGAUUGAGCAUCA"}, "B6": {"name": "chr1:66485654:66485655:+_ENSMUSG00000015222_ENSMUST00000024639|mus_mus|FALSE|FALSE (ssRNA)", "RNA": "GGGAGUUCUACAGUCCGACGAUCAAUUUUUUAUAUAAAAUUGUAACAAUUACUACAGUUGGGGGAUGAAAUUAUUUCUCUAUGGUUUGUAAAGAAUGAAUAUGACACCUGCUCAGAGCCCACUCCUGCCAAGAGCUCAUGCCUCAACAGAGGAUUGAGCAUCA"}, "B7": {"name": "chr14:48151594:48151595:+_ENSMUSG00000037536_ENSMUST00000168833|mus_mus|FALSE|FALSE (ssRNA)", "RNA": "GGGAGUUCUACAGUCCGACGAUCAUUGAAGUUUUUUUAAAAAAUUUUUAACCAGACAAAAGGAUGCACAACAUUUUAAUCUAUUAUAUGAUAUUGUCUUAUUCUGUGGUGAUUAUGUUUAGUCAGCUGUUCAUAAUAUACAAUCAACAGAGGAUUGAGCAUCA"}, "B8": {"name": "chr1:58468927:58468928:-_ENSMUSG00000026034_ENSMUST00000148330|mus_mus|mus_mus_mus_hu_False|58_78 (ssRNA)", "RNA": "GGGAGUUCUACAGUCCGACGAUCAAUUACUGAAAAAGAUGUUCAUUACCUUAGCUAGGCCAUGUAUGAACCAAAUUAUCUAAAAAAAAUAAACAUGGCAAUAUAAAAAUGUUAAGAAUUUACAAAGCUGUACAAAAUAACUUACAACAGAGGAUUGAGCAUCA"}, "B9": {"name": "chr1:58468927:58468928:-_ENSMUSG00000026034_ENSMUST00000148330|mus_mus|mus_mus_mus_hu_False|18_78 (ssRNA)", "RNA": "B8 RNA with U78C, U80C, A84C, U118A, U119A, C122A, A123C, A124U, A125U, G126A"}, "B10": {"name": "chr1:66485654:66485655:+_ENSMUSG00000015222_ENSMUST00000024639|mus_mus|motif|central (ssRNA)", "RNA": "B6 RNA with U80G, A81G"}, "B11": {"name": "chr14:62214197:62214198:+_ENSG00000100644_ENST00000337138|hu_hu|FALSE|FALSE (ssRNA)", "RNA": "GGGAGUUCUACAGUCCGACGAUCAGCAUUAUUAUUUAUGUAAAAUGUGAAAAAAAAGGUGUAAAAAUUUUUCAACUGCCUAUGAUCAUGAUGAAAGGUUACUGCCUUCUUACAAAAAUUAUAUUGGCAUCUUCUUAAAAAUAACAACAGAGGAUUGAGCAUCA"}, "B12": {"name": "chr10:117127018:117127019:-_ENSMUSG00000020184_ENSMUST00000020408|mus_hu|FALSE|FALSE (ssRNA)", "RNA": "GGGAGUUCUACAGUCCGACGAUCAACAGAGCAAGACUCGGUCUCAAAAAAAAUAAUAAGUUACAUUUAAAUGUCAUAUACAUAUUUAAGAAAAAAAAAAACCAAGUACUUCUCAUUUAAGACAGAGUAGAAAUUAUUUAAAAUCAACAGAGGAUUGAGCAUCA"}, "B13": {"name": "chrX:17854524:17854525:+_ENSMUSG00000037369_ENSMUST00000044484|mus_hu|motif|central (ssRNA)", "RNA": "GGGAGUUCUACAGUCCGACGAUCUCGUGAAUUACUCUCAUUAGUGACAAAAAGCAGAUCAAAAACCUCCACUUCACAAAUGCGGCAGUAAUGAGCUGGUUCUUCUUUUGUCCGCCCAUGCCAUAUAAUCUCUUUUCCUGCAGCCAACAGAGGAUUGAGCAUCA"}, "B14": {"name": "30669026_30669146_122_CDS_ENSG00000108666_ENST00000577809|human|control|control (ssRNA)", "RNA": "GGGAGUUCUACAGUCCGACGAUCGCGAUAGCUGUAAAGACAGUAGUGGCUGCUGGACGGCGGCUCGAGUCUCCGCUCCUCGGCUGAGCCUCCCUCUUCGCUGCUCUCUAGUUCCUUUUCAUCUCCAUCCAUCGACUCCUGCAACAACAGAGGAUUGAGCAUCA"}},
  "note": "Where a chain is given by its changes, count along the chain named. Over roughly 24,000 sequences, “enrichment r” has its median near 0.99; the highest 2% begin near 3.7. For the sample, the highest values were picked, then their nearest neighbours and some sequences at random.",
  "data": [
    {"biological_target": "T1, UNK ZnF1-3 (human, UniProt Q9C0B0 31-174)", "T1 sequence": "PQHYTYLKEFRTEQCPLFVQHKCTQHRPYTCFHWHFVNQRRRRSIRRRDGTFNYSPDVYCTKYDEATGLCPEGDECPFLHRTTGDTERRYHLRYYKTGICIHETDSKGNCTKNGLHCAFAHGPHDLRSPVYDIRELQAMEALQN", "assay": "nsRBNS (natural sequence RNA bind-n-seq); RBNS binding buffer (assumed for nsRBNS): 25 mM Tris pH 7.5, 150 mM KCl, 3 mM MgCl2, 0.01% Triton X-100, 500 ug/ml BSA, 20 U/ml SUPERase-In, 4 C; UNK is unkempt and MSI1 is Musashi-1; names of the RNAs are library labels; protein concentration not given here; high values mean tight binding", "units": {"binding signal": "enrichment R"}, "values": [
      {"binder": "B1", "binding signal": 1.22},
      {"binder": "B2", "binding signal": 0.755},
      {"binder": "B3", "binding signal": 0.921},
      {"binder": "B4", "binding signal": 0.703},
      {"binder": "B5", "binding signal": 0.494},
      {"binder": "B6", "binding signal": 2.92},
      {"binder": "B7", "binding signal": 3.47},
      {"binder": "B8", "binding signal": 3.96},
      {"binder": "B9", "binding signal": 1.35},
      {"binder": "B10", "binding signal": 4.27},
      {"binder": "B11", "binding signal": 29},
      {"binder": "B12", "binding signal": 18},
      {"binder": "B13", "binding signal": 0.845},
      {"binder": "B14", "binding signal": 0.51}
    ]}
  ]
}
